PubChem BioAssay (NCATS)
Records with an inconclusive call do not appear. Calls of active or inactive are those of the source. Calls come from the whole dose curve; as a rule, active = well fitted curve in the direction sought with a large enough effect; inconclusive = small, poorly fitted or top-dose-only effect, or another doubt; inactive = no such curve, though single readings can be large; an effect the other way counts as inactive or inconclusive.

Assays:
[1] = qHTS for Inhibitors of the vitamin D receptor (VDR): Hit Validation using a Texas Red Assay (AID 602201); note: potency is the fitted concentration of half-maximal effect
Outline: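 After a 2-hour room-temperature incubation, polarization of Texas-Red emission was read (Ex 595 nm/Em 615 nm). Final mix contained 7 nM Texas Red, 1.5 uM VDR-LBD and LG19078.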

[2] = target: Rap guanine nucleotide exchange factor 3 (Homo sapiens) (UniProt O95398); test: Confirmatory qHTS for antagonist of cAMP-regulated guanine nucleotide exchange factor 3 (EPAC1) (AID 1645880); conditions: EPAC1 Rap1B-BODIPY-GDP exchange, fluorescence; activity, negative = inhibition: at 115 µM (top of the series); note: nearly all actives have a fitted effect of over 55% in size; note: potency is the fitted concentration of half-maximal effect;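 for activity, negative = inhibition: plate controls were DMSO only for no effect and full effect of the ATA control for full effect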
Sequence of Rap guanine nucleotide exchange factor 3 (Homo sapiens) (O95398 whole entry, looked up): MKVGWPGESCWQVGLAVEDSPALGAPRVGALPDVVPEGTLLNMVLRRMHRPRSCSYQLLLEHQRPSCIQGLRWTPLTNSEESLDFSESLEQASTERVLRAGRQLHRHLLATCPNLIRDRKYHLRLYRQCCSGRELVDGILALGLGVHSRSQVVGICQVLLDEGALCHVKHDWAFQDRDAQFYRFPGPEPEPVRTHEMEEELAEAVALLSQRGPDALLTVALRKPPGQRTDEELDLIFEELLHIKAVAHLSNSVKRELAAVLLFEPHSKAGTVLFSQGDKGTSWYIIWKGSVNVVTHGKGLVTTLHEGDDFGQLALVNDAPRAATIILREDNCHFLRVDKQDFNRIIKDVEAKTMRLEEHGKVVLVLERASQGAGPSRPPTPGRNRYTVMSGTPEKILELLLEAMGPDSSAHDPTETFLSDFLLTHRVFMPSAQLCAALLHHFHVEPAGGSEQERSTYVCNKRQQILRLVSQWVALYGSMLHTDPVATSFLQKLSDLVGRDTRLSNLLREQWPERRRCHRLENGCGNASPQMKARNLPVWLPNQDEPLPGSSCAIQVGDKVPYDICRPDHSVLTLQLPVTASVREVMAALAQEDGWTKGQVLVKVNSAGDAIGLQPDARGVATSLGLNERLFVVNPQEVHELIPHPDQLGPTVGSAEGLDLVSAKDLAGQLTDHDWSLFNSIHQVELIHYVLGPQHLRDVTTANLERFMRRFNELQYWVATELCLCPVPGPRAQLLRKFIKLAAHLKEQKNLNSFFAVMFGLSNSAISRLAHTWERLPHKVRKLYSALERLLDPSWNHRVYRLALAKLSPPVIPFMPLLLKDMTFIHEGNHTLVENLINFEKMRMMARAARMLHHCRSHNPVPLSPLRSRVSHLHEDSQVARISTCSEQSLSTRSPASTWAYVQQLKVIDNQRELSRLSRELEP
Outline: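 Nucleotide exchange uses 100 nM EPAC1, 250 nM RAP1B-BODIPY-GDP and 50 uM GDP, with compounds in a concentration-titration series. After 5 min at room temperature, fluorescence (480 nm ex/540 nm em) is read every 5 min for 30 min. Data are normalized to control ATA and DMSO.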

[3] = target: Rap guanine nucleotide exchange factor 3 (Homo sapiens) (UniProt O95398); test: Confirmatory qHTS for agonist of cAMP-regulated guanine nucleotide exchange factor 3 (EPAC1) (AID 1645881);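 note: EPAC1 catalysed release of BODIPY-GDP from Rap1B seen as fluorescence loss; 100% = effect of cAMP agonist control; nearly all actives have a fitted effect of over 75% in size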
[4] = target: Rap guanine nucleotide exchange factor 4 (Homo sapiens) (UniProt Q8WZA2); test: Confirmatory qHTS for antagonist of cAMP-regulated guanine nucleotide exchange factor 4 (EPAC2) (AID 1645885); note: nearly all actives have a fitted effect of over 25% in size; note: potency is the fitted concentration of half-maximal effect; for activity change, negative = inhibition: % is set by controls: 0 for no effect and ±100 for the full control effect
Sequence of Rap guanine nucleotide exchange factor 4 (Homo sapiens) (Q8WZA2 whole entry, looked up): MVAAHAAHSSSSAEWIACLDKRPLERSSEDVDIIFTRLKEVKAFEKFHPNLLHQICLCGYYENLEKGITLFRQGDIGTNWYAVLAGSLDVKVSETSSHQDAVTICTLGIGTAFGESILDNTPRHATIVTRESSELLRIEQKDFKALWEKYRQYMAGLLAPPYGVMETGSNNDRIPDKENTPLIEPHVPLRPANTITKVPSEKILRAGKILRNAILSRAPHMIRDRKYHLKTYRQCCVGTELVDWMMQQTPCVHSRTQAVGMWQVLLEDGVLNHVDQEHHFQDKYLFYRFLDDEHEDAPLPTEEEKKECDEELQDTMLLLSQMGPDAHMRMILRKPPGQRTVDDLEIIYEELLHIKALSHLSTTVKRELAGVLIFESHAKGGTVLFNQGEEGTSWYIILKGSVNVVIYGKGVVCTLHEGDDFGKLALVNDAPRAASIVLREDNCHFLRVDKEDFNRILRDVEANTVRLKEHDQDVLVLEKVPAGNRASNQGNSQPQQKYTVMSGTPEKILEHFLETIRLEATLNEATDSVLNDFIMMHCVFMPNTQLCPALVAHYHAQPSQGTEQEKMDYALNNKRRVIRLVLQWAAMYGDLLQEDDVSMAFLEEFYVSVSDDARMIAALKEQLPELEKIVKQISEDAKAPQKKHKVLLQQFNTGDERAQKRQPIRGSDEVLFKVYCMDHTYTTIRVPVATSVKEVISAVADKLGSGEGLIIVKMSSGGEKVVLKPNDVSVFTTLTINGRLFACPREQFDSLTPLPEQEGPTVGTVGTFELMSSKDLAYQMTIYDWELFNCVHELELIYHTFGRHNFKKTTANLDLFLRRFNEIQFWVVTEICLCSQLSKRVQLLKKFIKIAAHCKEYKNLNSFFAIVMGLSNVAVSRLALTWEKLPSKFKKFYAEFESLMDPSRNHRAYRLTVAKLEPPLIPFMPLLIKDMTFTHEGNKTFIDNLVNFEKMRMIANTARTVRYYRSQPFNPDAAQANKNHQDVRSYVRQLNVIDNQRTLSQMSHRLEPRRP

[5] = target: Rap guanine nucleotide exchange factor 3 (Homo sapiens) (UniProt O95398); test: Counterscreen qHTS for antagonist of cAMP-regulated guanine nucleotide exchange factor 3 (EPAC1) (AID 1645888);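 note: fluorescence loss as bound BODIPY-GDP is released from Rap1B; % of control where 0% means no effect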
Outline: (§1)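 Rap1B-BODIPY-GDP 250 nM + GDP 50 uM; cpds 7-pt, final 9.74 nM–152 uM (activator mode) or from 7.32 nM upwards (inhibitor mode); RT; FI 480/540 nm at 5 and 30 min, then ± cAMP, reread.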

[6] = target: Rap guanine nucleotide exchange factor 3 (Homo sapiens) (UniProt O95398); test: Counterscreen qHTS for agonist of cAMP-regulated guanine nucleotide exchange factor 3 (EPAC1) (AID 1645889); note: nearly all actives have a fitted effect of over 40% in size; note: potency is the fitted concentration of half-maximal effect; for activation: % of control where 0% means no effect
Outline: as §1

[7] = target: Tumor susceptibility gene 101 protein (Homo sapiens) (UniProt Q99816); test: qHTS Assay for Iinhibitors of HIV-1 Budding by Blocking the Interaction of PTAP/TSG101: Hit Validation (AID 651600); note: potency is the fitted concentration of half-maximal effect; nearly all actives have a fitted effect of over 70% in size
Sequence of Tumor susceptibility gene 101 protein (Homo sapiens) (Q99816 whole entry, looked up, the tested form may be a part): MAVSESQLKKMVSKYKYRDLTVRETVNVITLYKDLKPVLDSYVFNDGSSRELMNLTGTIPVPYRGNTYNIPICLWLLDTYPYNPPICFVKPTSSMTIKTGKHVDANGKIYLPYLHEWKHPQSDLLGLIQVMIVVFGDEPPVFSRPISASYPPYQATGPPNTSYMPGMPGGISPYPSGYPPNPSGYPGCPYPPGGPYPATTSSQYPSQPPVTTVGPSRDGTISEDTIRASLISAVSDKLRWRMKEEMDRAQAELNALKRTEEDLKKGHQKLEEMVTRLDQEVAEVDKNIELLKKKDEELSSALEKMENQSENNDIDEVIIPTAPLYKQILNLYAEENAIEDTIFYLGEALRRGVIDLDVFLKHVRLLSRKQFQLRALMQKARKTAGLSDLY
Outline: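 Fluorescence polarization binding assay: Tsg101 binding domain (10 uM) mixed with compounds and FITC-labeled PTAP peptide (50 nM) in HEPES pH 7.5, 0.15 M NaCl, 0.01% Tween 20, EDTA, TCEP; 20 min at r.t.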

[8] = target: Tyrosyl-DNA phosphodiesterase 1 (Homo sapiens) (UniProt Q9NUW8); test: Confirmation Assay for Inhibitors of Tyrosyl-DNA Phosphodiesterase (TDP1) (AID 489007); conditions: recombinant human TDP1 enzymatic activity, dose-response; note: potency is the fitted concentration of half-maximal effect; nearly all actives have a fitted effect of over 40% in size
Sequence of Tyrosyl-DNA phosphodiesterase 1 (Homo sapiens) (Q9NUW8 whole entry, looked up): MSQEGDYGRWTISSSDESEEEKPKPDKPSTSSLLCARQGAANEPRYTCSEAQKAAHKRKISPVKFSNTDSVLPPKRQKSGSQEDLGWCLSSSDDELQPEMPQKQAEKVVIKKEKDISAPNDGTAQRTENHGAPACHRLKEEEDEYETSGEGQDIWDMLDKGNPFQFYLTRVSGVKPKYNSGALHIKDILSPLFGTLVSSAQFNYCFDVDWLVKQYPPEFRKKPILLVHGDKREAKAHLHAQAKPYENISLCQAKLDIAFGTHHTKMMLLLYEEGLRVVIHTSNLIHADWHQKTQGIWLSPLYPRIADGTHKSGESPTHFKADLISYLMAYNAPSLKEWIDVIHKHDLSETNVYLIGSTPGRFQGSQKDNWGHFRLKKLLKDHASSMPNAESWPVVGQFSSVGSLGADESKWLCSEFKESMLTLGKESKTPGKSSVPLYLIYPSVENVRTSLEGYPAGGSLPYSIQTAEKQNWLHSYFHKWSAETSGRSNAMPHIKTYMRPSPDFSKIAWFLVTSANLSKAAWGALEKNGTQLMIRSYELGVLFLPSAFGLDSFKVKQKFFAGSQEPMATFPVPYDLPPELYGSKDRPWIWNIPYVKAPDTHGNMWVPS
Outline: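 Confirmation of primary-screen follow-ups in a qHTS format. Substrate cleavage by Tdp1 (1 nM) of a 3'-phosphotyrosine-FITC, 5'-biotin oligo (15 nM) was monitored as decreased AlphaScreen signal after a 5 min room-temperature reaction.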

COc1cc([N+](=O)[O-])ccc1-c1ccc(/C=C2\C(=O)ON=C2c2ccccc2)o1
active: Potency [1] 3.16 µM | Potency [2] 19 µM
inactive: Potency [3] | Potency [4] | Potency [5] | Potency [6]

Cc1nn(-c2c(Cl)cc(Cl)cc2Cl)c(=O)c2ccccc12
inactive: Potency [2] | Potency [3] | Potency [5]

COc1ccc2ccccc2c1C(O)c1nccn1C (centres undefined)
active: Potency [7] 8.19 µM
inactive: Potency [2] | Potency [3] | Potency [4] | Potency [5]

CC1CCCN(C2(O)C(=O)Nc3ccc(Br)cc32)C1 (centres undefined)
inactive: Potency [2] | Potency [3] | Potency [5]

CC(=O)C1=CCC(c2cccc(Cl)c2)N(S(=O)(=O)c2ccc(C)cc2)C1 (centres undefined)
inactive: Potency [2] | Potency [3] | Potency [4] | Potency [5] | Potency [6]

O=C(O)c1ccc(NC(=O)C(c2ccccc2)c2ccccc2)cc1
inactive: Potency [2] | Potency [3] | Potency [5]

COc1ccc(Cn2c(=O)cc(C)[nH]c2=S)cc1
inactive: Potency [2] | Potency [3] | Potency [4] | activity change, negative = inhibition [5] -27% [at 30.8 µM] | activation [6] -6.93% [at 30.8 µM]

CCOc1ccccc1NC(=O)N1CCC(N2CCN(Cc3ccccc3)C(=O)C2=O)CC1
inactive: Potency [2] | Potency [3] | outcome [4] inactive [at 12.7 µM] | Potency [5] | Potency [6]

COc1ccc2c(c1)Cc1sc(NC(=O)c3cccc(C)c3)nc1-2
inactive: Potency [3] | Potency [4] | Potency [5]
active: Potency [1] 10 µM | Potency [2] 84.9 µM

COc1cc(N)ccc1-c1cc2ccccc2oc1=O
inactive: Potency [2] | Potency [3] | Potency [5]

COc1ccc(C(=O)Nc2ccc(NC(=O)c3cccs3)cc2)cc1OC
inactive: Potency [2] | Potency [3] | Potency [4] | Potency [5] | Potency [6]

Cc1ccc2nc(SCC(=O)c3c(N)n(C4CC4)c(=O)[nH]c3=O)[nH]c2c1
inactive: Potency [2] | Potency [3] | Potency [4] | Potency [5] | Potency [6]

CCn1cc(C=C2C(=O)c3ccccc3C2=O)c2ccccc21
inactive: Potency [2] | Potency [3] | Potency [4] | Potency [5] | Potency [6]
active: Potency [7] 14.6 µM

Oc1[nH]c2ccccc2c1N=Nc1ccccc1F
inactive: Potency [2] | Potency [3] | Potency [4] | Potency [5]
active: Potency [6] 11.2 µM

COC(=O)c1cc2sccc2n1Cc1ccccc1
active: Potency [6] 44.7 µM
inactive: Potency [2] | Potency [3] | Potency [4] | Potency [5]

CCN(CC)CCOC(=O)c1ccc(NC(=O)c2nn(-c3ccc(C)cc3)c(=O)c3c2c2ccccc2n3C)cc1
active: Potency [2] 42.6 µM
inactive: Potency [3] | outcome [4] inactive [at 12.7 µM] | Potency [5] | Potency [6]

CCOC(=O)Nc1ccccc1C(=O)Nc1cc(C)cc(C)c1
inactive: Potency [2] | Potency [3] | Potency [4] | Potency [5]
active: Potency [6] 0.631 µM

CCN(CC)CC#CCOC(c1ccccc1)c1ccccc1
active: Potency [4] 37.9 µM
inactive: Potency [2] | Potency [3] | Potency [5] | Potency [6]

CCC(C)Cn1c(COc2ccc(OC)cc2)nc2ccccc21 (centres undefined)
inactive: Potency [2] | Potency [3] | Potency [4] | Potency [5] | Potency [6]

CC(=O)N1CCN(C(=O)c2[nH]c(C(F)(F)F)nc2-c2ccccc2)CC1
inactive: Potency [2] | Potency [3] | Potency [4] | Potency [5] | Potency [6]

COc1c(Cl)cc(Cl)cc1CNc1ccc(S(N)(=O)=O)cc1
inactive: Potency [2] | Potency [3] | Potency [5]

O=c1onc(-c2ccccc2)n1-c1cc(Cl)cc(Cl)c1
inactive: Potency [2] | Potency [3] | Potency [4] | Potency [5] | Potency [6]

CC(=O)Nc1ccc(/C(C)=N/NC(=O)c2ccc(COc3ccccc3Cl)o2)cc1
inactive: Potency [2] | Potency [3] | Potency [4] | activity change, negative = inhibition [5] 0.248% [at 30.8 µM] | activation [6] 15.7% [at 30.8 µM]

COc1cc(CN2C(=O)C(C)ON=C2c2ccccc2F)cc(OC)c1 (centres undefined)
inactive: Potency [2] | Potency [3] | Potency [4] | Potency [5] | Potency [6]

CN(Cc1ccccc1)c1nc(-c2ccc(F)cc2)cc(C(F)(F)F)n1
inactive: Potency [2] | Potency [3] | Potency [5] | Potency [6]
active: Potency [8] 28.2 µM | Potency [4] 0.0849 µM

O=C1C=C(c2ccccc2Oc2ccccc2)C[C@@H](c2ccc3c(c2)OCO3)C1
inactive: Potency [2] | Potency [3] | Potency [4] | Potency [5] | Potency [6]

Cc1cc(C)c2c(CN3CCCCC3C)cc(=O)oc2c1 (centres undefined)
inactive: Potency [2] | Potency [3] | activity change, negative = inhibition [5] -3.91% [at 30.8 µM]

Cc1ccc(N2CC(NC(=O)C(=O)c3c[nH]c4ccccc34)CC2=O)cc1C (centres undefined)
inactive: Potency [2] | Potency [3] | Potency [5]
